# Results filed as inconclusive are left out. Activity calls are given as the source filed them. Calls follow the shape of the dose curve; as a rule, active = well fitted inhibition curve with a large enough effect; inconclusive = small, poorly fitted or top-dose-only effect, or effect the other way; inactive = flat fitted curve, though single readings scatter.
# Assay: qHTS Assay Multiplex Screening to Identify Dual Action Probes in a Cell Model of Huntington: Cytoprotection (Protease relase)
# Settings: PC12 HttQ103 cells, Cytotox-Glo protease release, 40 h; series mostly up to 46.1 µM
# In short: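 Inducible PC12 line expressing HTT exon 1 (Q103)-GFP, induced with 100 nM tebufenozide (final) and treated with compounds. Cytoprotection read as released protease activity by Cytotox-Glo luminescence.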
row,SMILES,Potency
1,O=C(CN1CCN(c2ccccn2)CC1)NC1CCCC1,inactive
2,COc1cccc(-c2csc3ncnc(Sc4nnnn4C)c23)c1,7.08 µM (active)
3,COc1cc(-c2nc(S(=O)(=O)c3ccc(C)cc3)c(N(C)C)o2)cc(OC)c1OC,inactive
4,NCCCCCc1cnc[nH]1,inactive
5,Cn1nnnc1Sc1ncnc2scc(-c3ccc[nH]3)c12,8.91 µM (active)
6,CC(=O)Oc1cccc(C(=O)O)c1OC(C)=O,inactive
7,O=C(O)c1cccc(COc2ccc(CO)cc2Cl)c1,0.501 µM (active)
8,Cn1nnnc1Sc1ncnc2scc(-c3cccc(S(C)(=O)=O)c3)c12,7.08 µM (active)
9,C=C(C)C(=O)OCCCCCCOc1ccc(C(=O)O)cc1,2.24 µM (active)
10,COc1cc2nc(N3CCN(C(=O)C4CCCO4)CC3)nc(N)c2cc1OC (stereo not drawn),4.47 µM (active)
11,Cn1nnnc1Sc1ncnc2scc(-c3ccc(-c4ccccc4)cc3)c12,10 µM (active)
12,Cc1ccc(-c2csc3ncnc(Sc4nnnn4C)c23)cc1,14.1 µM (active)
13,O=C(O)CCN1C(=O)/C(=C\c2ccc(-c3nc4ccccc4s3)o2)SC1=S,5.62 µM (active)
14,COC(=O)c1ccc(NC(=O)CN2C(=O)CSC2=O)cc1,inactive
15,COC(=O)CNC(=O)C1CCN(C(=O)OCc2ccccc2)CC1,1.41 µM (active)
16,Cc1cc(C)n(S(=O)(=O)/C=C/c2ccccc2)n1,inactive
17,COc1ccc2cc3cc(C(=O)NCc4ccco4)oc3nc2c1,1 µM (active)
18,Cn1nnnc1Sc1ncnc2scc(-c3cccc([N+](=O)[O-])c3)c12,12.6 µM (active)
19,COC(=O)C(O)(CC(=O)Nc1ccc(OC(F)(F)F)cc1)C(F)(F)F (stereo not drawn),inactive
20,Cc1[nH]nc2c1C(c1cccc(O)c1)C1=C(CC(C)(C)CC1=O)N2 (stereo not drawn),inactive
21,CCc1nc(SCC(=O)N2CCCC2)c2ccccc2n1,inactive
22,C#CCN(C)CCCOc1ccc(Cl)cc1Cl,inactive
23,Cn1nnnc1Sc1ncnc2scc(-c3ccc(F)cc3)c12,15.8 µM (active)
24,Cc1noc(C)c1COC(=O)Cc1ccc(Cl)cc1,inactive
25,O=C(O)/C=C/C(O)c1ccc(Cl)cc1 (stereo not drawn),inactive
26,Cn1nnnc1Sc1ncnc2scc(I)c12,11.2 µM (active)
27,O=C(NCc1ccco1)c1cc2ccc(O)cc2oc1=O,2.82 µM (active)
28,CC(C(=O)O)c1ccc(CC2CCCC2=O)cc1 (stereo not drawn),inactive
